From PubChem
Pf apPOL inh – Pf-apPOL DNA polymerase inhibition. Recombinant Pf-apPOL, molecular beacon fluorescence, 1.5 h. inhibition, % at 10 µM. hit rate 0.25% among 210,000
mHTT CaM bind – inhibitors of human mutant huntingtin-calmodulin interaction; P42858; AlphaScreen His-mHTT/GST-CaM binding, luminescence; inhibition, % at 15 µM; hit rate 3.6% among 190,000; AID 1671202
Each line names hits and unclear results; the compound was inactive in the other large screens. A selection: hits, their analogues and other compounds. The true share with any hit is near 3.6%. No stated cut-off is given here; in the data, active means inhibition above about 50%; inactive means the rest.

Cc1sc2ncnc(N3CCCCC3)c2c1C(=O)Nc1cc(F)c(F)c(F)c1	none
O=C(Nc1ccccc1-c1nc2ccccc2s1)c1cc(=O)c2ccccc2o1	none
O=C(CN1CCOCC1)Nc1c(C(=O)c2ccc(F)cc2)oc2ccccc12	none
Cc1ccc([N+](=O)[O-])cc1N=Cc1cc2c(cc1[N+](=O)[O-])OCO2	none
COc1ccc([C@H]2[C@@H]3C=CCC[C@@]3(C)C(=O)N2Cc2ccccc2)cc1Cl	mHTT CaM bind 52
CCCN1C(=O)c2cccnc2Sc2cc(C(=O)N3CCN(CC)CC3)ccc21	none
CCOc1ccc(C(=O)Nc2cc(OC)ccc2OC)cc1[N+](=O)[O-]	none
O=C(CSc1nc(-c2ccccc2)cc(-c2ccccc2)n1)N=C1NC(=O)CS1	mHTT CaM bind 61
O=C(Nc1ccccc1Cl)c1ccccc1	none
O=C(Cc1cccc(F)c1)Nc1nnc(C2CC(=O)N(c3ccc(Cl)cc3)C2)o1 (stereo not drawn)	none
COc1ccccc1NC(=O)c1c(NCc2ccccn2)sc2c1CCCC2	mHTT CaM bind 50
CCc1nnc(NC(=O)CSc2nnc(NC(=O)Nc3ccccc3)s2)s1	none
Cc1nn(CCCC(=O)Nc2cc(Oc3ccccc3)cc([N+](=O)[O-])c2)c(C)c1[N+](=O)[O-]	mHTT CaM bind 96.0
CCCCNC(=S)NC1(C)CCS(=O)(=O)C1 (stereo not drawn)	none
Nc1nc(NC(=O)c2ccc(Cl)cc2)nn1-c1ccccc1	none
Cn1ccc2c(-c3cncc4ccccc34)cc3c(c21)C1CCC3O1 (stereo not drawn)	mHTT CaM bind 100.1
CC(C)OCCCNC(=O)c1ccccc1CN1C(=O)C2CCCN2C(=O)c2ccccc21 (stereo not drawn)	none
O=C(c1ccco1)N1CCC(Oc2nc3ccc(F)cc3s2)CC1	none
CCc1nc(-c2ccc(C(=O)N3CCN(c4ccccc4)CC3)cc2)cs1	none
O=C(Nc1nnc(C2CC(=O)N(c3ccc(Cl)cc3)C2)o1)c1ccc(F)cc1 (stereo not drawn)	none
COc1cccc(C2C3=C(Nc4ncnn42)c2ccccc2OC3c2ccccc2F)c1 (stereo not drawn)	none
CCc1ccc(N(CC(=O)N2CCN(c3ccccc3)CC2)S(=O)(=O)c2ccccc2)cc1	mHTT CaM bind 54
COc1cccc(S(=O)(=O)N2CCc3nc(NC(=O)c4sccc4C)sc3C2)c1	none
CC(C)CN1CCn2cc(C(=O)N3CCN(c4ccc(Cl)cc4)CC3)nc2C1	mHTT CaM bind 91.5
CCCC(=O)Nc1nnc(-c2ccc(C(C)(C)C)cc2)s1	none
O=C(Cc1csc(NC(=O)c2ccc[nH]c2=O)n1)Nc1ccc(OC(F)(F)F)cc1	none
COc1ccc(Nc2nc(-c3cccc([N+](=O)[O-])c3)cs2)cc1	mHTT CaM bind 84.0
Cc1nc(-c2cccc(F)c2)sc1C(=O)NC(C)C	none
O=C(c1cccc(Cl)c1)N1N=C(C(F)(F)F)CC1(O)c1ccc(Cl)cc1 (stereo not drawn)	mHTT CaM bind 76
O=C(Cc1ccc(Cl)cc1)Nc1ccc2nn(-c3ccc(F)cc3)nc2c1	none
Cc1ccnc(N2CCCC(C(=O)NCCc3c[nH]c4ccc(Cl)cc34)C2)n1 (stereo not drawn)	none
CCC(=O)N1CCc2sc(C(=O)NC3CCCCC3)cc2C1	none
CCOc1cc(/C=C2/N=C(c3ccc(C)cc3)OC2=O)ccc1OC	none
Fc1ccccc1-c1nc(-c2cccc(-c3ccn[nH]3)c2)no1	none
Nc1ccc(CCc2nc3ccc(N)cc3[nH]2)cc1	none
CC(C)C1(C)N=C(c2ccc3c(c2)OCO3)CC(c2ccccc2O)N1 (stereo not drawn)	mHTT CaM bind 64
Cc1cc(N2CCN(C(=O)c3cccs3)CC2)c(F)cc1[N+](=O)[O-]	none
COC(=O)C(C#N)=C(C#N)c1ccc(Br)o1	Pf apPOL inh 76.5 (no result: mHTT CaM bind)
NS(=O)(=O)c1cccc(NC(=O)c2ccccc2I)c1	none
CN(CC(=O)N1CCN(c2ccc(F)cc2)CC1)S(=O)(=O)c1ccc(Cl)cc1	none
CC1=C(C(=O)Nc2cccc(C(F)(F)F)c2)C(c2ccccc2)C2=C(CC(C)(C)CC2=O)N1 (stereo not drawn)	mHTT CaM bind 92
CC(C)n1nccc1-c1nnc(NC(=O)C(C)(C)Oc2ccc(Cl)cc2)o1	mHTT CaM bind 65.9
CC(=O)Nc1ccc2c(c1)COCO2	none (no result: mHTT CaM bind)
Cc1ccc(NC(=O)CSc2nnc(-c3ccco3)c(-c3ccco3)n2)cc1C	mHTT CaM bind 93.0
COc1ccc(CCNC(=O)C2CC(c3ccccc3OC)=NO2)cc1OC (stereo not drawn)	none
O=C(NCC1COC2(CCCC2)O1)C(=O)NC1CCCCC1 (stereo not drawn)	none
O=C(O)c1cc(-n2cccc2)ccc1Cl	mHTT CaM bind 71.5
CCOc1ccc(C2CC(c3ccccc3O)=NN2)cc1 (stereo not drawn)	none
